# Compound activity deposited in PubChem BioAssay by National Center for Advancing Translational Sciences (NCATS).
# Only some compounds are listed: those with a hit (about 3.1% of all), similar ones and a draw of the others.
# TSG101-PTAP inh: blocks PTAP/TSG101 interaction to inhibit HIV-1 budding. Q99816. Fluorescence polarization, FITC-PTAP peptide / Tsg101 binding. Potency, µM (series often up to 115 µM), for inactives: at the top dose activity change, negative = inhibition, hits mostly inhibitors. 340,000 tested, under 10 active. AID 493005; active means well fitted inhibition curve with a large enough effect in the main read-out, with a control signal flat, not every such curve was filed as active; inconclusive means small, poorly fitted or top-dose-only effect, or effect the other way, or a change in a side signal; inactive means no such curve, though single readings can be large or run the other way; further: potency means the concentration at half of the fitted maximal effect; % of control where 0% means no effect
#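 Compounds were pin-transferred onto Tsg101 binding domain (10 uM final) in HEPES pH 7.5 buffer, then FITC-PTAP peptide was added at 50 nM final. After 20 min at RT, polarization reported peptide displacement across a qHTS concentration series.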
# PLK1 PBD block: PLK1 (human) polo-box domain binding inhibition; AID 720504; Potency, µM, inactives show max response, negative = inhibition, actives largely listed as inhibitors; 2.8% of 360,000 active; Plk1 PBD binding of FITC phosphopeptide, fluorescence polarization; P53350; further: potency means the concentration at half of the fitted maximal effect; series mostly up to about 57 µM; on the % scale 0 is the no-effect control and ±100 the full control effect; nearly all actives have a fitted effect of over 65% in size
# TSHR antagonist: antagonists of human thyroid stimulating hormone receptor; TSHR-expressing cells, TSH-stimulated cAMP HTRF, 2 h; stronger effect = lower value; activity change, negative = inhibition, % at 11.5 µM; 0.2% of 330,000 active; AID 504810;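 active means activity change below a set negative limit, meaning inhibition stronger than a set level, cut at about -70% in these data; inconclusive means activity change between two set negative limits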; further: on the % scale 0 is the no-effect control and ±100 the full control effect
#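 TSHR-expressing cells were treated with compounds, then stimulated with TSH at EC80 (4nM final) for 2 hours at 37 deg C. Cellular cAMP was measured by HTRF competition between lysate cAMP and cAMP-d2 for a cryptate-labelled anti-cAMP antibody.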
# uPA surface inh: blocks generation of uPA at the cell surface | cell surface uPA generation assay, qHTS | Potency, µM (doses to about 38.3 µM), without a hit: at the top dose activity change, negative = inhibition, hits mostly inhibitors | 0.31% of 330,000 active | AID 540303; active means well fitted inhibition curve with a large enough effect; inconclusive means small, poorly fitted or top-dose-only effect; inactive means no such curve, though single readings can be large or run the other way; tested in mouse RAW 264.7 cells; further: potency means the concentration at half of the fitted maximal effect; on the % scale 0 is the no-effect control and ±100 the full control effect; nearly all actives have a fitted effect of over 55% in size
# VDR inhibitor: inhibitors of human vitamin D receptor; P11473; VDR-SRC2-3 peptide fluorescence polarization, 2 h; Potency, µM, inactives show max response, negative = inhibition, actives largely listed as inhibitors; 0.93% of 400,000 active; further: potency means the concentration at half of the fitted maximal effect; on the % scale 0 is the no-effect control and ±100 the full control effect
# Target sequence (P11473 whole entry, looked up): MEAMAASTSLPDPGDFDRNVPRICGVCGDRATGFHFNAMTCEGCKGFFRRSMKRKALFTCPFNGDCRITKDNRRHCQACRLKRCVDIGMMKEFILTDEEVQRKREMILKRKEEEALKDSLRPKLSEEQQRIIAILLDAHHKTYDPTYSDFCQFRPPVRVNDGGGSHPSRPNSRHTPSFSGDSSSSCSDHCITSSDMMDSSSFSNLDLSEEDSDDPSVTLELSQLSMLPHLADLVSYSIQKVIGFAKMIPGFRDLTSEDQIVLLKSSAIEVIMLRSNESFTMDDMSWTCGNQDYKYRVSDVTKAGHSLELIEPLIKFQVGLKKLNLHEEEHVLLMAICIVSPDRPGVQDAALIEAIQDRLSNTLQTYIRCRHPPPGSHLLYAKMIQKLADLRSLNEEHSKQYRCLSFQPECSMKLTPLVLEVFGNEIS
#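 Fluorescence polarization assay measuring small-molecule disruption of VDR binding to the coregulator peptide SRC2-3. Compounds were pin-transferred (23 nl) into the reagent mix and incubated 2 h at room temperature before reading.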
# * marks the source's active call; other numbers are inactive results; ? = inconclusive; . = not tested or not shown; ! = not active in a repeat. Unless noted, the call rests on the fitted dose curve; in most records, active means well fitted curve in the direction sought with a large enough effect; inconclusive means small, poorly fitted or top-dose-only effect, or another doubt; inactive means no such curve, though single readings can be large; an effect the other way counts as inactive or inconclusive.
SMILES,TSG101-PTAP inh,PLK1 PBD block,TSHR antagonist,uPA surface inh,VDR inhibitor
COc1ccc(NC(=O)Nc2c(C)n(C)n(-c3ccccc3)c2=O)cc1OC,-0.9%,-3.5%,3.6,0.5%,-3.3%
Cc1ccc(C(=O)N2C3=C(CCCC3)C(=O)NC23CCCCC3)cc1,-2.3%,-20.3%,1.7,5.7%,-24.4%
CCC(C)NC(=O)CN1C(=O)c2cccnc2Oc2ccc(C)cc21 (centres undefined),.,.,.,.,20.3%
CC1=C(c2ccc(C)c(C)c2)S(=O)(=O)N(Cc2ccc(C(=O)NC(C)c3ccccc3)cc2)C1=O (centres undefined),.,.,.,.,-8.2%
Clc1ccc(CSCCc2ccncc2)cc1,-5.7%,-1.3%,-15.7,0.7%,12.4%
COC(=O)[C@H](CCSC)NC(=O)Cn1cnc(C(=O)Nc2ccc(C)c(C)c2)n1,-0.4%,-7.1%,-8.7,10µM*,-22.9%
CCOc1ccc(S(=O)(=O)n2c(C)nc3ccccc32)cc1,1.8%,-6.0%,0.5,12.6µM*,9.7%
Cc1ccn2cc(-c3cccc(NC(=O)C(C)C)c3)nc2c1,-10.1%,21.2µM*,-4.3,?,-14.5%
Cc1ccc(NC(=O)CN2C(=O)S/C(=C/c3ccc(-c4cc(C(=O)O)ccc4C)o3)C2=O)cc1C,?,?,-15.2,.,8.2%
O=S(=O)(Nc1ccc(O)c2ccccc12)c1ccc(F)cc1,-4.2%,26.7µM*,.,?,?
S=P(N1CC1)(N1CC1)N1CC1,-11.3%,?,26.5,-15.5%,89.1µM*!
CCCc1nnc2n1N=C(c1ccc([N+](=O)[O-])cc1)CS2,-5.6%,0.5%,-0.1,-0.4%,-5.7%
CC(C)NC(=O)C1(C)CCN1C(=O)C1(c2ccccc2)CC1 (centres undefined),.,-3.1%,.,.,.
CN(C)c1cccc(C(=O)N2CCCC(CCC(=O)NCc3ccccc3F)C2)c1 (centres undefined),-2.8%,-9.2%,13.6,-5.6%,-3.5%
CSc1ccc(-c2sc(Nc3ccccc3)n[n+]2-c2ccc(F)cc2)cc1,-7.1%,29.9µM*,26.1,-7.9%,-15.8%
Cc1cccc(N2CCN(C(=O)Cn3sc4nc(C)cc(C)c4c3=O)CC2C)c1 (centres undefined),-0.4%,1.68µM*,-5.4,?,15.8µM*
COc1ccc(-n2c(=O)c(-c3cccs3)nc3cnc(N4CCN(C)CC4)nc32)cc1,.,.,.,.,-19.7%
CCOC(=O)C1CCC(CN(Cc2ccc(OC)cc2)S(=O)(=O)c2ccc(C)cc2)CC1 (centres undefined),.,.,.,.,9.6%
CCn1c(C(=O)NCc2cc(Br)ccc2OC)cc2oc3ccccc3c21,.,.,.,.,-17.4%
N#Cc1c(-c2ccccc2)nc(SCc2nc(N)nc(N3CCCCC3)n2)[nH]c1=O,-0.6%,2.99µM*,-7.6,-3.0%,-18.1%
COc1ccc([C@@H]2CC(=O)c3c(O)cc(O[C@H]4O[C@@H](CO[C@H]5O[C@@H](C)[C@@H](O)[C@@H](O)[C@@H]5O)[C@@H](O)[C@@H](O)[C@@H]4O)cc3O2)cc1O,.,.,.,.,0.9%
CC(=O)NCCNC(=O)c1ccc(CSc2ccc(Cl)cc2)cc1,-2.9%,-5.4%,-0.2,0.2%,16.8%
C#CCSc1nncn1C(=O)/C=C/c1ccccc1,-2.5%,23.8µM*,0.1,-4.8%,?
CC(=O)Nc1ccc(NC(=O)c2nc(S(=O)(=O)Cc3ccccc3)ncc2Cl)cc1,0.2%,16.8µM*,?,?,-22.1%
S=c1[nH]nc(COc2ccccc2)n1/N=C/c1ccccc1Cl,-7.6%,26.7µM*,2.0,-7.2%,-27.7%
SMILES,TSG101-PTAP inh,PLK1 PBD block,TSHR antagonist,uPA surface inh,VDR inhibitor
CC(=O)c1sc2nsc(SCCN3CCOCC3)c2c1N,-4.3%,29.9µM*,-3.8,-4.4%,-16.7%
COc1cccc(-c2nnc(SCC(=O)OC(C)C)n2Cc2ccco2)c1,-9.7%,26.7µM*,13.1,-3.6%,-12.5%
Cc1ccc(NC(=O)CSc2nc(=O)n(Cc3ccco3)c3c2CCC3)cc1F,.,.,.,.,-3.9%
CN(C(=S)NC(=O)C12CC3CC(CC(C3)C1)C2)c1ccc(O)cc1,-2.6%,33.6µM*,-23.4,-20.6%,?
CCOC(=O)C1=C(C#N)C(C(=O)OCC)c2ncccc21 (centres undefined),.,3.36µM*,.,.,.
O=C(NCc1ccccc1)c1nc(S(=O)(=O)Cc2ccccc2)ncc1Cl,2.7%,?,-36.1,?,?
Cc1ccc(/C=C2\S/C(=N/S(=O)(=O)c3cccs3)NC2=O)cc1,-4.4%,18.9µM*,-13.3,20.5%,-24.8%
COc1ccc(OC)c(NC(=O)CSC2=Nc3ccccc3C3=NC(CCC(=O)NCc4ccco4)C(=O)N23)c1 (centres undefined),.,.,.,.,-2.4%
CCCCCc1c2c(cc(O)c1C(=O)O)OC(=O)c1c(cc(OC)cc1C(=O)CCCC)O2,-10.8%,26.7µM*,?,-13.3%,79.4µM*
CCCCCCCC/C=C\CCCCCCCCOC[C@H](COP(=O)([O-])OCC[N+](C)(C)C)OC(C)=O,.,.,.,.,2.7%
Cn1nnnc1SCC(=O)NC(=O)Cc1ccccc1,1.3%,2.99µM*,1.8,-3.9%,-29.6%
CN(Cc1ccccc1)C(=O)CSc1nc2ccsc2c(=O)n1-c1ccc(F)cc1,.,.,.,.,2.1%
O=S1(=O)[C@H]2C[C@@H]3C=C[C@@]2(CN1Cc1cccc(Cl)c1)O3,5.2%,-5.5%,28.2,3.2%,-3.1%
O=C(c1ccc(F)cc1)n1nc(-c2ccccc2)nc1NCc1ccco1,.,.,.,.,-15.2%
CC(C)[C@H](NC(=O)c1ccccc1)C(=O)OCc1nnc(-c2ccccc2)o1,-2.6%,26.7µM*,-3.7,2.5%,-0.6%
Cc1ccc(-n2ncc(C(=O)N3CCN(c4cc(Cl)ccc4C)CC3)c2C2CCN(C(=O)OC(C)(C)C)CC2)cc1,.,.,.,.,3.3%
CC(C)OCCCNc1nc2c(cnn2C)c(=O)[nH]1,-0.6%,5.4%,.,4.3%,-8.2%
O=C1c2ccccc2C(=O)C1(O)O,.,.,27.3,.,.
Cc1cc(C)cc(N(CC(=O)N2CCN(c3ccccc3)CC2)S(=O)(=O)c2c(C)noc2C)c1,-0.5%,23.8µM*,8.7,0.4%,-22.1%
Cc1cccc(NC2=C(C#N)C(=O)NC3(CCCC3)S2)c1,-3.4%,6.6%,2.5,5.5%,20µM*
CC(=O)N1c2ccccc2Oc2cc3ccccc3cc21,-1.6%,-14.7%,-5.8,9.4%,-9.4%
CCCCC(=O)OC1CCC2C3CCc4cc(O)ccc4C3CC[C@]12C (some centres undefined),.,.,.,.,-4.6%
Cc1ccc(S(=O)(=O)/N=C2/NC(=O)/C(=C/c3ccncc3)S2)cc1,.,.,-10.5,.,.
CC(=O)NC(=S)NNC(=O)COc1ccc([N+](=O)[O-])cc1,-0.2%,21.2µM*,-0.2,5.2%,-3.7%
CCC(=O)Nc1nc(-c2ccc3c(c2)CC(C)N3S(C)(=O)=O)cs1 (centres undefined),-2.4%,-0.7%,23.5,-0.7%,2.5%
Cn1nnnc1Sc1ncnc2scc(-c3ccc(-c4ccccc4)cc3)c12,0.0%,.,-33.6,2µM*,-0.5%
